Assays:
Conditions in all cases: Compound Concentration (nM):1000
TBK1 = tested on: TBK1
TEC = tested on: TEC
TESK1 = tested on: TESK1
TGFBR1 = tested on: TGFBR1
TGFBR2 = tested on: TGFBR2
TIE1 = tested on: TIE1
TIE2 = tested on: T1, TIE2
T1 construct: gene TEK

TLK1 = tested on: TLK1
TLK2 = tested on: TLK2
TNIK = tested on: TNIK
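Note: KINOMEscan scanMAX binding as percent activity remaining versus control; lower means stronger binding.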

SMILES | Percent Control (TBK1) | Percent Control (TEC) | Percent Control (TESK1) | Percent Control (TGFBR1) | Percent Control (TGFBR2) | Percent Control (TIE1) | Percent Control (TIE2) | Percent Control (TLK1) | Percent Control (TLK2) | Percent Control (TNIK)
COc1cc2ncnc(Nc3ccc4c(cnn4Cc4ccccc4)c3)c2cc1OC.Cl [GW282449A] | 100% | 83% | 100% | 100% | 100% | 100% | 100% | 100% | 100% | 100%
Nc1ncnc2occ(-c3ccc(NC(=O)Nc4cc(C(F)(F)F)ccc4F)cc3)c12 [GW770249X] | 100% | 100% | 100% | 100% | 100% | 2.6% | 3.8% | 100% | 100% | 59%
NS(=O)(=O)c1ccc(Nc2ncc(-c3ccccc3)o2)cc1 [GW572399X] | 100% | 99% | 100% | 100% | 100% | 100% | 100% | 63% | 47% | 52%
NS(=O)(=O)c1ccc(N/N=C2\C(=O)Nc3ccc(C(=O)NCc4ccncc4)cc32)cc1 [GW300657X] | 33% | 100% | 100% | 100% | 100% | 85% | 100% | 71% | 75% | 82%
CN1CCN(C(=O)c2ccc(NC(=O)Nc3ccc(N(C)c4ccnc(Nc5ccc(CS(C)(=O)=O)cc5)n4)cc3)cc2)CC1.Cl [GW830263A] | 55% | 100% | 100% | 88% | 26% | 8.3% | 41% | 86% | 100% | 23%
Cl.c1ccc(Cc2nc3ccc(Nc4ncnc5ccccc45)cc3[nH]2)cc1 [GR269666A] | 100% | 100% | 100% | 100% | 100% | 100% | 100% | 100% | 100% | 100%
CN(C)CCNC(=O)Nc1ccc(N(C)c2ccnc(Nc3ccc(CS(C)(=O)=O)cc3)n2)cc1.Cl [GW830900A] | 98% | 82% | 100% | 100% | 75% | 72% | 100% | 89% | 100% | 49%
COc1cc(C=NNc2ncnc3c2cnn3-c2ccccc2)ccc1O [GW513184X] | 95% | 90% | 100% | 79% | 100% | 74% | 65% | 100% | 100% | 84%
COc1cccc(-c2c[nH]c3c(N/N=C/c4ccncc4)ncnc23)c1 [GW814408X] | 71% | 90% | 97% | 55% | 100% | 96% | 100% | 84% | 100% | 51%
COc1cc2ncn(-c3cc(O[C@H](C)c4ccccc4Cl)c(C(N)=O)s3)c2cc1OC [GSK237701A] | 80% | 100% | 100% | 72% | 100% | 13% | 97% | 96% | 98% | 99%
